Compound activity deposited in PubChem by Broad Institute.
Shown is part of a subset that was picked to be rich in hits.
Tgondii IFNg – T. gondii growth inhibition with IFN-gamma, primary screen, cell-based; 69,000 compounds, 3.8% hits; Toxoplasma gondii growth in IFN-gamma-treated host cells; stronger effect = lower value; activity change, negative = inhibition, % (test concentration not listed); AID 1259416, 2018; in the data active means activity change below about -70%, passing the limit was not always enough;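 further: host cells are HeLa cells infected with Toxoplasma gondii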
The depositor's hits bear a star; i = inactive; ! = a repeat was not active.

SMILES | Tgondii IFNg
CCN1CCNC(=O)C12CCN(c1cc(OC)ncn1)CC2 | 64.2
Cc1ccc(CN2C[C@@H]3OCCN(c4ncccn4)[C@H]3C2)s1 | -65.8
Cn1cc(CN2CC3(CCN(C(=O)c4cccnc4)C3)C2)cn1 | -4.8
O=C(/C=C/c1ccccc1)C1C(=O)NC23CCCCC2C1c1ccccc1O3 (stereo not drawn) | -64.2
CCCCCN1CC2CN(C(=O)Cc3ccc(Cl)cc3)CC21 (stereo not drawn) | -6.6
Cc1nc(C(F)(F)F)nc(N2CCOC3(CNCCOC3)C2)c1C (stereo not drawn) | -4.0
CC(C)N1CCO[C@@H]2CN(Cc3nccs3)C[C@@H]21 | 5.3
COc1cc2c(cc1OC)[C@@H]1C(=O)c3ccc4c(c3O[C@@H]1CO2)CC(C(C)C)O4 (stereo partly drawn) | -81.5*
CCOC(=O)CNC(=O)c1cc2cccnc2n(Cc2ccccc2)c1=O | -1.0
COc1cc(N2CCCC3(CCN(C)C3)C2)ncn1 (stereo not drawn) | 60.6
Cc1c(C(=O)N2CCC3(CC2)OCCO3)oc2ccc3c(c12)C(O)CC1(CCCCC1)O3 (stereo not drawn) | -35.4
CCC(C)NC(=O)c1cc2cccnc2n(Cc2ccccc2)c1=O (stereo not drawn) | 9.2
CC(C)[C@]12O[C@H]1[C@@H]1O[C@]13[C@]1(O[C@H]1C[C@H]1C4=C(CC[C@@]13C)C(=O)OC4)[C@@H]2O | -82.9*
CN(C)C(=O)Oc1ccc(Br)cc1C(=O)Nc1ccc(F)c(Cl)c1 | -100.7*
CCO[C@H]1CC[C@@H]2[C@H]1OCCN2Cc1cc(C)on1 | -80.8*
O=[N+]([O-])c1cc([As](=O)(O)O)ccc1O | 17.2
CC(C)(C)NC(=O)c1cc2cccnc2n(Cc2ccc(F)cc2)c1=O | -20.2
CN(C)CC1CCC2(COCCN(Cc3cccnc3)C2)O1 (stereo not drawn) | -28.1
c1ccc2c(c1)[nH]c1cnccc12 | 29.1
Cc1nccc2c1[nH]c1ccccc12 | 0.5
C/C(=C\c1csc(C)n1)[C@H]1C[C@@H]2O[C@]2(C)CCC[C@H](C)[C@H](O)[C@@H](C)C(=O)C(C)(C)[C@H](O)CC(=O)O1 | -74.9*
Cc1nn(CCNC(C)Cn2ccnc2)c(C)c1Cl (stereo not drawn) | -2.7
COc1ccc(CCNC(=O)c2cc3cccnc3n(Cc3ccccc3F)c2=O)cc1OC | 37.6
CC(=O)N1CCCCC12CCNC2 (stereo not drawn) | -2.4
O=C(NCc1cnc2ccccc2c1)C1CC2(CCNCC2)CN1 (stereo not drawn) | 3.8
SMILES | Tgondii IFNg
CN(C)C(=O)Oc1cc(=O)n(C)c2ccccc12 | -21.1
C=CCN1CCN(C)C(=O)C12CCN(c1ncc(F)cn1)C2 (stereo not drawn) | 0.9
CCNC(=O)[C@H]1O[C@@H](n2cnc3c(N)ncnc32)[C@H](O)[C@@H]1O | 6.9
CCCCCNC(=O)c1cc2cccnc2n(Cc2ccc(F)cc2)c1=O | -40.2
CC(C)c1nccc(C(=O)N2CCN3CCNC(=O)C3C2)n1 (stereo not drawn) | 7.8
COc1ccc(CN2CCC3(CC2)COCCN3CC2CC2)cn1 | -21.5
N#Cc1cccc(CN2CCC3NC(=O)CC32)c1 (stereo not drawn) | 21.0
CN1[C@H]2CC[C@@H]1CN(C(=O)NC1CCCC1)CC2 | -6.2
Cc1c2ccncc2c(C)c2c1[nH]c1ccccc12 | -80.4*
COc1cccc(C(=O)Nc2ccc(Br)cc2C(=O)c2ccccc2Cl)c1 | 57.1
C[C@@H]1O[C@@H](O[C@H]2C[C@@H](O)[C@]3(CO)C4C(CC[C@]3(O)C2)[C@@]2(O)CC[C@H](C3=CC(=O)OC3)[C@@]2(C)C[C@H]4O)[C@H](O)[C@H](O)[C@H]1O (stereo partly drawn) | -77.6*
Cc1cccc(CN2CC[C@@H]3OCC[C@@H](c4nnc(C)o4)[C@@H]3C2)n1 | 0.0
CN1CCO[C@@H]2CN(Cc3ccc4ccccc4n3)C[C@H]2C1 | 9.0
CC[C@H]1CN2CCC1C[C@@H]2[C@H](O)c1ccnc2ccc(OC)cc12 (stereo partly drawn) | -79.1*
C/C1=C/C[C@@H](/C(C)=C/c2csc(C)n2)OC(=O)C[C@H](O)C(C)(C)C(=O)[C@H](C)[C@@H](O)[C@@H](C)CCC1 | -60.1
CN1C[C@@H]2OCC[C@@H]2[C@H](C(=O)NCc2cccnc2)C1 | 9.0
Cc1ccc2c(n1)N(C)CCN(S(=O)(=O)c1cn(C)cn1)C2 | 3.8
CCOc1cccc2c1OC1(C)CC2C(C(=O)/C=C/c2ccc(OC)c(OC)c2OC)C(=O)N1C (stereo not drawn) | 4.3
CC12CC[C@H]3[C@@H](CCC4(O)C[C@H](O)CCC34/C=N/NC(=O)Cc3ccccc3)C1(O)CCC2C1=CC(=O)OC1 (stereo partly drawn) | -9.6
Cc1ccc(N2CCO[C@@H]3CN(CCO)CC[C@H]3C2)nn1 | -1.2
Fc1cccnc1O[C@@H]1CN(Cc2ccoc2)[C@H]2CCCO[C@@H]12 | 8.7
C#C[C@]1(O)CC[C@H]2[C@@H]3CCC4=CC(=O)CC[C@]4(C)[C@H]3CC[C@@]21C | -16.4
CC(C)N(C)Cc1cncc2c1CCN(c1ccccn1)C2 | -2.9
CCc1ccc(NC(=O)c2cc3cccnc3n(Cc3ccc(Cl)cc3)c2=O)cc1 | 50.0
O=C(Nc1ccc2c(c1)OCO2)c1cc2cccnc2n(Cc2ccc(F)cc2)c1=O | 233.3
SMILES | Tgondii IFNg
C[C@]12CC[C@H](O)C[C@H]1CC[C@@H]1[C@@H]2CC[C@]2(C)[C@@H](C3=CC(=O)OC3)CC[C@]12O | -85.2*
CC1(C)CC[C@]2(C(=O)O)CC[C@]3(C)[C@H](C(=O)C=C4[C@@]5(C)C=C(C#N)C(=O)C(C)(C)[C@@H]5CC[C@]43C)[C@@H]2C1 | -78.5*
CC(C)CN1CC2CN(C(=O)Cc3ccc(Cl)cc3)CC21 (stereo not drawn) | -3.1
O=C(NCc1cccs1)c1cc2cccnc2n(Cc2ccc(Cl)cc2)c1=O | 51.1
N#CC(C#N)=Cc1ccc([N+](=O)[O-])c(O)c1 | 13.3
Cc1cnc(N2CCN3C[C@H](OCCN(C)C)C[C@@H]3C2)nc1 | -10.7
CCCCCOc1c(OC)ccc2cc(C(=O)NCc3ccc4c(c3)OCO4)c(=O)[nH]c12 | -73.6*!
COCCN1C[C@H]2[C@H](OC)CCN(S(=O)(=O)c3cccnc3)[C@H]2C1 | 4.8
COCC(C)NC(=O)c1cc2cccnc2n(Cc2ccc(F)cc2)c1=O (stereo not drawn) | -50.4
CCOC1C2CCC1N(Cc1c(C)noc1C)C2 (stereo not drawn) | 1.4
CC[C@@H]1[C@@H](C)O[C@@](O)([C@@H](C)[C@H](O)[C@H](C)[C@H]2OC(=O)/C=C/C=C/[C@H](C)[C@H]([C@@H](C)[C@@H](O)[C@H](C)[C@@]3(O)C[C@@H](O[C@H]4C[C@H](O)[C@H](O)[C@H](C)O4)[C@H](CC)[C@@H](C)O3)OC(=O)/C=C/C=C/[C@H]2C)C[C@H]1O[C@H]1C[C@H](O)[C@H](O)[C@H](C)O1 | -74.8*
COc1cc2c(cc1OC)[C@@H]1C(=O)c3ccc(OC)c(CC=C(C)C)c3O[C@@H]1CO2 | 21.4
Cc1cc(Br)ccc1NC(=O)c1cc2cccnc2n(Cc2ccccc2F)c1=O | 96.5
COC(=O)C[C@@](O)(CCC(C)(C)O)C(=O)O[C@@H]1C(OC)=C[C@]23CCCN2CCc2cc4c(cc2[C@@H]13)OCO4 | -83.9*
Cn1cc(N2C[C@@H]3CN(CCO)C[C@@H]3C2=O)cn1 | 23.0
O=C(Nc1ccc2c(c1)OCCO2)c1cc2cccnc2n(Cc2ccccc2)c1=O | i
C=CCOC1C2CCC1N(Cc1cccc(C)n1)CCO2 (stereo not drawn) | -71.0*
CC(C)c1ccc(NC(=O)c2cc3cccnc3n(Cc3ccccc3)c2=O)cc1 | 150.3
O=C(Nc1ccc(Br)cc1)c1cc2cccnc2n(Cc2ccc(F)cc2)c1=O | 41.0
O=[N+]([O-])c1ccc(O)c([N+](=O)[O-])c1 | -79.4*!
COc1ccc(/C=C/C(=O)C2C(=O)N(C)C3(C)CC2c2cc(Br)ccc2O3)cc1OC (stereo not drawn) | -60.1
